# Data as given in PubChem BioAssay.
# A number with no mark means an inactive call. Some of the results follow. Active and inactive are the calls of the source.
# Experiments:
# [1] = target: Voltage-gated inwardly rectifying potassium channel KCNH2 (Homo sapiens) (UniProt Q12809); assay: hERG channel inhibition, counter-screen for Kir2.1 inhibitor project, cell-based, thallium flux (AID 2236; call rule not given here;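 further: host cells are CHO cells stably expressing hERG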); settings: hERG-expressing cells, at 10 µM, active compounds read high
# [2] = target: Potassium channel subfamily K member 9 (Homo sapiens) (UniProt Q9NPC2); assay: KCNK9 channel inhibition, selectivity assay for Kir2.1 inhibitor project, cell-based (AID 2329; call rule not given here); settings: KCNK9-expressing cells, ion flux inhibition; at 10 µM; active compounds read high
# [3] = target: Short transient receptor potential channel 4 (Mus musculus) (UniProt Q9QUQ5); assay: mouse TRPC4 membrane potential modulation by TRPC6 hits, confirmation, selectivity assay for TRPC6 inhibitor project, cell-based, second specificity screen, HEK293 TRPC4/mu-opioid (AID 2776;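 active means compounds whose fluorescence signal differed from control wells by over 3 SD, either direction, in both duplicate plates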); settings: HEK293 TRPC4/MOR, membrane potential dye fluorescence; at 10 µM; active compounds read high; channel activated by saturating DAMGO dose
# [4] = tested on: transient receptor potential cation channel C4 (TRPC4), mouse; assay: mouse TRPC4 modulation by TRPC6 hits, confirmation, selectivity assay for TRPC6 inhibitor project, cell-based, HEK293 TRPC4/mu-opioid, membrane potential dye (AID 2777;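 active means rise or fall in signal beyond 3 SD of buffer-only wells in both replicate plates, either sign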;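 further: integrated kinetic ratio of fluorescence range over baseline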); settings: membrane potential fluorescence, at 10 µM
# [5] = nonspecific membrane potential effects, parental HEK293, confirmation, counter-screen for TRPC6 inhibitor project, cell-based, second counter screen (AID 2779;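 active means membrane potential signal moving either way by over 3 SD of the maximum-effect control, in both duplicate plates, meaning non-specific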); settings: parental HEK293 membrane potential dye fluorescence; at 10 µM; maximal acetylcholine challenge after compound addition
# [6] = membrane potential modulation in parental HEK293, confirmation, counter-screen for TRPC6 inhibitor project, cell-based (AID 2780;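 active means membrane potential signal shifting up or down by more than 3 SD of buffer-only wells, on both duplicate plates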;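 further: plate controls were buffer EC0 wells for no effect and acetylcholine ECmax wells for full effect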); settings: parental HEK293 membrane potential dye fluorescence; at 10 µM
# [7] = target: Inward rectifier potassium channel 2 (Mus musculus) (UniProt P35561); assay: mouse Kir2.1 channel blockers, Kir2.1 inhibitor project, cell-based, secondary, automated electrophysiology (AID 463252; call rule not given here); settings: Kir2.1 cells, automated patch-clamp current inhibition; at 25 µM; active compounds read high
# [8] = target: Short transient receptor potential channel 6 (Mus musculus) (UniProt Q61143); assay: mouse TRPC6 channel inhibitors, confirmation, HEK293 cells, membrane potential dye, duplicate (AID 488960;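 active means fluorescence ratio falls more than 5 SD below the full-stimulation control mean, in both duplicate runs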); settings: ACh-evoked depolarization, at 10 µM; active compounds read high
# [9] = target: Short transient receptor potential channel 6 (Mus musculus) (UniProt Q61143); assay: mouse TRPC6 channel activators, confirmation, HEK293 cells, membrane potential dye, duplicate (AID 488961;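 active means ratio signal rise beyond 5 SD above unstimulated control wells' mean, seen in both duplicate runs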); settings: HEK293-TRPC6 membrane potential dye fluorescence, FDSS; at 10 µM
# [10] = nonspecific thallium flux increase in parental CHO-K1, confirmation, counter-screen for KCNQ2 potentiator project, cell-based, FluxOR thallium flux, duplicate (AID 2282;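 active means signal rise of at least 3 SD above the untreated control mean, in both duplicate wells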;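 further: counter screen of KCNQ2 potentiator hits so any rise reflects channel-independent effects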); settings: parental CHO-K1 cells, FluxOR thallium flux fluorescence; at 10 µM; active compounds read high; zero = vehicle mean+3SD, 100% = vehicle-minus-blank window
# [11] = target: Potassium voltage-gated channel subfamily KQT member 1 (Homo sapiens) (UniProt P51787); assay: human KCNQ1 channel potentiation off-target, confirmation, selectivity assay for KCNQ2 potentiator project, cell-based, CHO, FluxOR thallium flux (AID 2283;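 active means fluorescence ratio rise of at least 3 SD of vehicle wells above their mean, in both replicate wells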;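 further: 0% = vehicle mean plus 3 SD and 100% = vehicle minus unstimulated blank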); settings: CHO KCNQ1 stable, FluxOR thallium flux fluorescence; at 10 µM; active compounds read high; beyond 3SD, as % of vehicle-control signal
# [12] = target: Potassium voltage-gated channel subfamily KQT member 2 (Rattus norvegicus) (UniProt O88943); assay: rat KCNQ2 channel potentiators, confirmation, cell-based, CHO, FluxOR thallium flux, duplicate (AID 2287;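 active means fluorescence ratio rising 3 SD or more over the vehicle control mean in both replicates, plus primary screen hit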;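 further: peak minus minimum thallium fluorescence divided by baseline after K/Tl stimulus; 0% = vehicle mean plus 3 SD and 100% = vehicle minus unstimulated blank difference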); settings: CHO-KCNQ2 cells, FluxOR thallium flux fluorescence; at 10 µM; active compounds read high
# [13] = target: Inward rectifier potassium channel 2 (Mus musculus) (UniProt P35561); assay: PubChem AID 2345; settings: HEK293 Kir2.1, FluxOR thallium flux fluorescence; at 10 µM; active compounds read high;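 further: 0% = vehicle mean plus 3 SD and 100% = vehicle minus no-stimulus blank window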
# [14] = target: Potassium voltage-gated channel subfamily KQT member 2 (Rattus norvegicus) (UniProt O88943); assay: potentiators of retigabine-insensitive KCNQ2 W236L, mechanism study for KCNQ2 potentiator project, cell-based, rat KCNQ2 W236L, CHO, automated patch clamp (AID 2558;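 active means current increase at least 3 SD of the untreated controls above them in both duplicate recordings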); settings: automated patch clamp current, at 25 µM
# [15] = target: Potassium voltage-gated channel subfamily KQT member 1 (Homo sapiens) (UniProt P51787); assay: KCNQ1 potassium channel potentiators, confirmation, FluxOR thallium flux, CHO cells, duplicates (AID 493007;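 active means potentiation averaged over duplicate wells exceeding buffer-only control mean by more than 3 SD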;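 on outcome: cells depolarized by a potassium plus thallium sulfate stimulus after compound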;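 on potentiation: 0% = buffer-only wells and 100% = R-L3 activator control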); settings: KCNQ1 cell line, FluxOR thallium flux fluorescence, at 10 µM; active compounds read high, % of reference activator effect, buffer zero
# [16] = target: Potassium voltage-gated channel subfamily KQT member 2 (Rattus norvegicus) (UniProt O88943); assay: rat KCNQ2 channel potentiation, selectivity assay for KCNQ1 potentiator project, KCNQ2-CHO-K1 cells (AID 493009;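 active means mean duplicate potentiation above the buffer control mean plus 5 SD of buffer wells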;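 further: assay conditions were tuned for KCNQ1 rather than KCNQ2 modulators; signal is max minus min fluorescence divided by baseline after thallium stimulus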); settings: FluxOR thallium flux fluorescence, at 10 µM; active compounds read high, scaled: buffer 0, activator control 100
# [17] = target: Potassium voltage-gated channel subfamily KQT member 1 (Homo sapiens) (UniProt P51787); assay: KCNQ1 channel current potentiators, confirmation, orthogonal assay for KCNQ1 potentiator project, IonWorks patch clamp, KCNQ1-CHO cells (AID 493184); settings: automated patch clamp current, at 10 µM
# Chain of Potassium voltage-gated channel subfamily KQT member 1 (Homo sapiens) (P51787 whole entry, looked up): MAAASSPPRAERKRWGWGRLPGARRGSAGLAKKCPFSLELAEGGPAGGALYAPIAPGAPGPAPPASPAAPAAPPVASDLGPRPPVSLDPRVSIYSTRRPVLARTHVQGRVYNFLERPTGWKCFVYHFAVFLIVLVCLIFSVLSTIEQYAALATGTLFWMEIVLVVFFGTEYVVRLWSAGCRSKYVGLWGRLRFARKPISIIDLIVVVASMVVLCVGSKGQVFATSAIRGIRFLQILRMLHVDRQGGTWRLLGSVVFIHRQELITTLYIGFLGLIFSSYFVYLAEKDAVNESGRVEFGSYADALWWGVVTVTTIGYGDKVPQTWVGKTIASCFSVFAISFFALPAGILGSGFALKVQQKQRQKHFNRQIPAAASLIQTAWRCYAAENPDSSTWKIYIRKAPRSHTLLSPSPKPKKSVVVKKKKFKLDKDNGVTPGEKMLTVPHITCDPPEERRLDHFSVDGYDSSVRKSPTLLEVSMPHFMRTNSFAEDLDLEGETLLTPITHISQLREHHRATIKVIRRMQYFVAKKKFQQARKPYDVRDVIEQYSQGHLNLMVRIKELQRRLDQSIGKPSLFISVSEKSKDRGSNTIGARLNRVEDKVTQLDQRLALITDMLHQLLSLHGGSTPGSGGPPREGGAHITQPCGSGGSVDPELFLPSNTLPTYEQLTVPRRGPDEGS
# Chain of Short transient receptor potential channel 6 (Mus musculus) (Q61143 whole entry, looked up): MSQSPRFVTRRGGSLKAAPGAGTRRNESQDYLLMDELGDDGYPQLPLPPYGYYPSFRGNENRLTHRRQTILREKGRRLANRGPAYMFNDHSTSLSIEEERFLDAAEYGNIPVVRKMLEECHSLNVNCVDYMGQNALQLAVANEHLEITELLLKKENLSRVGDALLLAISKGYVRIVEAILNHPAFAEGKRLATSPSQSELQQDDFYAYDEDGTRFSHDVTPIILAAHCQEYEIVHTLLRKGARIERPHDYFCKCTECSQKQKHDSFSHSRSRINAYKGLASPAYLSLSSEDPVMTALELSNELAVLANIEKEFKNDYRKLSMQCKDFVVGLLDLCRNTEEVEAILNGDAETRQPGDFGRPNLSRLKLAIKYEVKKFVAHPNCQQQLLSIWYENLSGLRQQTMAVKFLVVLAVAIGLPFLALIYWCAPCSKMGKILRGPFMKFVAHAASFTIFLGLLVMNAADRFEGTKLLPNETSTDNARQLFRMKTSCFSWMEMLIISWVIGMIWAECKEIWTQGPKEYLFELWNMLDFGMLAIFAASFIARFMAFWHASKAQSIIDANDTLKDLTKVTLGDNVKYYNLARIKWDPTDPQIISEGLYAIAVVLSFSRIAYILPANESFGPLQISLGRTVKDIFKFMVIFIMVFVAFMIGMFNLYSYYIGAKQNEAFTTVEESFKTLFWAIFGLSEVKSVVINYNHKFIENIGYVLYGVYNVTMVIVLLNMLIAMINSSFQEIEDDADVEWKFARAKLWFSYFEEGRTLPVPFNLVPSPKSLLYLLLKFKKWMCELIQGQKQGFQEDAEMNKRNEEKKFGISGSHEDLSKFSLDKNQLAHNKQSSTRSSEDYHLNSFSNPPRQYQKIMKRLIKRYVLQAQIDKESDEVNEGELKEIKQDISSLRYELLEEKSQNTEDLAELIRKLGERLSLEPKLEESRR
# Chain of Inward rectifier potassium channel 2 (Mus musculus) (P35561 whole entry, looked up): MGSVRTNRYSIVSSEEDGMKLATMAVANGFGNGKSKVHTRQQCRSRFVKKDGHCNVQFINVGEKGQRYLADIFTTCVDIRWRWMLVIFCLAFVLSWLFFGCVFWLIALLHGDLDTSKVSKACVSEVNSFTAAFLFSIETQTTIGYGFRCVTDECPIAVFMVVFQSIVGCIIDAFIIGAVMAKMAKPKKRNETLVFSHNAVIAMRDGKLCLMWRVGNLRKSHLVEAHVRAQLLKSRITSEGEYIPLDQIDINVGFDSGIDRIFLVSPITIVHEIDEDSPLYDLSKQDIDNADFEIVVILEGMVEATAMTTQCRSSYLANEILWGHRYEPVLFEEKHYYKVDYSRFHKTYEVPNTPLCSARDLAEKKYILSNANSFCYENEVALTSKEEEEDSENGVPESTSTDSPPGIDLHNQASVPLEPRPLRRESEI
# Chain of Short transient receptor potential channel 4 (Mus musculus) (Q9QUQ5 whole entry, looked up): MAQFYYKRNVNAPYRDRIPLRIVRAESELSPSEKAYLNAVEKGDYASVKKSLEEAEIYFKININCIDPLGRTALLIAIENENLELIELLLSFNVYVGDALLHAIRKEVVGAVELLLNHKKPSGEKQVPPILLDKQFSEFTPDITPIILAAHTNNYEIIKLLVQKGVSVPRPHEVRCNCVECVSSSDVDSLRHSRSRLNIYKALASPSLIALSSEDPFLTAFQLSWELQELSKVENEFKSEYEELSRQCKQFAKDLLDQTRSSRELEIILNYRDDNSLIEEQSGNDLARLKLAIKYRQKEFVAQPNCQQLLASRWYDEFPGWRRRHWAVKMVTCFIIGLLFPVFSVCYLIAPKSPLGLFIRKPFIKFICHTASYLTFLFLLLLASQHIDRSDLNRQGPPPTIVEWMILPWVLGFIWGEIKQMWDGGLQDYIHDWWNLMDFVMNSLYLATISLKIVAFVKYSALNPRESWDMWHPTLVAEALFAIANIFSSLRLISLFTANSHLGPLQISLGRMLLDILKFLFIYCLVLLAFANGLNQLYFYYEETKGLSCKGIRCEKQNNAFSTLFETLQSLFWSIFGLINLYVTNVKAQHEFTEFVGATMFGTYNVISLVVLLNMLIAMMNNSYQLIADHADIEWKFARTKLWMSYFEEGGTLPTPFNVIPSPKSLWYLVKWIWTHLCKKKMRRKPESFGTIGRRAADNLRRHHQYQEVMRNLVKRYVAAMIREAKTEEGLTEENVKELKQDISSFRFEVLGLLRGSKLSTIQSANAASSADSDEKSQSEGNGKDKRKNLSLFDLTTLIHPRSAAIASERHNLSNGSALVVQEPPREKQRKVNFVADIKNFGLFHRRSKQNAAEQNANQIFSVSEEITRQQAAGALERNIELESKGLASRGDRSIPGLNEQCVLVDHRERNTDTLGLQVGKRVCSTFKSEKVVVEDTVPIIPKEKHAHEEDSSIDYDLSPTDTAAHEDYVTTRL
# Chain of Voltage-gated inwardly rectifying potassium channel KCNH2 (Homo sapiens) (Q12809 whole entry, looked up): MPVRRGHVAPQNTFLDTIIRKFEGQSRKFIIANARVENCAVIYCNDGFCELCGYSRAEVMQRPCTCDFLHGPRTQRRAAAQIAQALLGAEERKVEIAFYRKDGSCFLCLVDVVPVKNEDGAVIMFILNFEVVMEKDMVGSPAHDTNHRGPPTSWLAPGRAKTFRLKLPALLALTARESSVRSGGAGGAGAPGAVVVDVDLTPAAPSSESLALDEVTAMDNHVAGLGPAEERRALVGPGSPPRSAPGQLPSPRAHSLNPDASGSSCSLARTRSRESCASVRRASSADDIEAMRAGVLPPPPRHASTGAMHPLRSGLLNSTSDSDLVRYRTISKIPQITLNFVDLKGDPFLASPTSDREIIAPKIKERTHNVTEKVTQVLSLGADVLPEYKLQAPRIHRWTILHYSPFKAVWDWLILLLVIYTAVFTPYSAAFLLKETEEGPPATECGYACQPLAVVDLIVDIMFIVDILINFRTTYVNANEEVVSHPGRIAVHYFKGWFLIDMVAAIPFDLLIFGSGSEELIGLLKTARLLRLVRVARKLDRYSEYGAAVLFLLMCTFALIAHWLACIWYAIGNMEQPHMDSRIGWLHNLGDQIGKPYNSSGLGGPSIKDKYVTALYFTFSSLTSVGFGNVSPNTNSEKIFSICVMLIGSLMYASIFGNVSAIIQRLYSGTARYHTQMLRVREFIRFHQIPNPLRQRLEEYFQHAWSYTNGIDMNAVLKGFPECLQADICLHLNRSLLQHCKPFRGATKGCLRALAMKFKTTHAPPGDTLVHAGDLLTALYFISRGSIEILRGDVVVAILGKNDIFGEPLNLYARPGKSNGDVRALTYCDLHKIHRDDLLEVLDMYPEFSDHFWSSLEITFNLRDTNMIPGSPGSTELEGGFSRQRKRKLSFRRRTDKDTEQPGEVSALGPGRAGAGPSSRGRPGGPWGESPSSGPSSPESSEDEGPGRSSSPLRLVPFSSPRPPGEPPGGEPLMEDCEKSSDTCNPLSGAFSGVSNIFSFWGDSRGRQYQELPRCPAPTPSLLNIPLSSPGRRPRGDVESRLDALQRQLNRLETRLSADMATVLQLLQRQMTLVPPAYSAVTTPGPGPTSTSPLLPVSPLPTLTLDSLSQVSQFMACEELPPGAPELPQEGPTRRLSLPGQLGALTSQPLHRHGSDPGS
structure (smiles),measurement,setting,value
CCOc1cccc(=NC2CCCCC2)c2c(C)[nH]c(C)c12,inhibition,[1],74% (active)
same,inhibition,[2],48% (active)
same,inhibition,[3],56% (active)
same,"activity change, negative = inhibition",[4],-8.98% (active)
same,signal change vs control,[5],-3.5% (active)
same,membrane potential signal change,[6],-146% (active)
same,inhibition,[7],13.9% (active)
same,outcome,[8],inactive
same,outcome,[9],inactive
COc1cc(-n2c(=S)[nH]c3ccc(C)cc3c2=O)c(Cl)cc1Cl,activity increase over 3SD of controls,[10],2.8% (active)
same,activation over 3SD threshold,[11],-13.6%
same,"potentiation, less the hit threshold",[12],1.9% (active)
same,activity over 3SD threshold,[13],-22.9%
same,outcome,[14],inactive
same,potentiation,[15],22.5% (active)
same,potentiation,[16],153% (active)
same,outcome,[17],inactive
Cc1ccc(C[n+]2c(-c3ccc(C)cc3)cc(-c3ccc(C)cc3)cc2-c2ccc(C)cc2)cc1,potentiation,[15],124% (active)
same,potentiation,[16],185% (active)
same,outcome,[17],inactive
Nc1ncnc2c1ccn2[C@@H]1O[C@H](CO)[C@@H](O)[C@H]1O,outcome,[15],inactive
same,outcome,[16],inactive
same,outcome,[17],inactive
O=C(CCCN1CCC2(CC1)C(=O)NCN2c1ccccc1)c1ccc(F)cc1,potentiation,[15],55.5% (active)
same,potentiation,[16],323% (active)
same,outcome,[17],inactive
CN1CCN(c2cc(N3CCCC3)c([N+](=O)[O-])cc2F)CC1,outcome,[15],inactive
same,outcome,[16],inactive
same,outcome,[17],inactive
